An excerpt weighted towards active compounds, which were near 5% of everything screened.
ALR H2O2 inh: human ALR oxidase inhibition via reduced H2O2 | purified ALR, DTT oxidation, H2O2 HRP-luminol luminescence | inhibition, % (concentration not given with the values) | 290,000 compounds, 3.8% hits | AID 485317 | P55789;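 active means mean replicate inhibition above about 79%, with every replicate also reaching it, limit read from the data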
CHT PAM: allosterically activates the human high affinity choline transporter | CHT-expressing cells, membrane potential dye, choline EC20; active compounds read high; LV-AA mutant CHT in HEK293 cells | B-score at 10 µM | 310,000 compounds, 0.49% hits | AID 488977;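 active means initial fluorescence not abnormally high and integrated response B-score, plate-corrected, over 3 SD above library mean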
PREPL inh: human PREPL enzyme inhibition | Q4J6C6 | recombinant PREPL, fluorescence polarization activity-based probe | inhibition, % at 5.96 µM | 320,000 compounds, 0.68% hits | AID 2751; in the data active means inhibition above about 43%;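 further: 0% = enzyme with DMSO and 100% = wells lacking enzyme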
AI-2 QS modul: modulators of Vibrio harveyi AI-2 quorum sensing system | Vibrio harveyi JMH597 AI-2 luminescence/OD600 ratio, 9 h; active compounds read low; strain lacks LuxN and CqsS sensors; 0 = neutral-control median | activity change, % at 7.5 µM | 300,000 compounds, 0.4% hits; in the data active means activity change below about -75%, passing the limit was not always enough;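 further: luminescence divided by OD600 gain over 9 h not by final OD600 alone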
CHT block: inhibitors of human choline transporter CHT; B-score at 10 µM; CHT-expressing cells, membrane potential dye, choline response; active compounds read low; Q9GZV3; 310,000 compounds, 0.86% hits;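 active means B-score over 3 SD under the library average, and starting fluorescence ratio not unusually high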;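 further: choline stimulus applied at its EC90 after an EC20 pre-addition; B-score computed on integrated fluorescence ratio after choline addition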
Active calls of the source: *; i = inactive; · = no result given; ! = a repeat was not active.

SMILES	ALR H2O2 inh	CHT PAM	PREPL inh	AI-2 QS modul	CHT block
COC(=O)c1ccc(CSc2cc(C)c3ccccc3n2)o1	4	i	-7	13	i
O=S(=O)(NCC(c1cccnc1)N1CCN(c2ccccc2)CC1)c1cccs1 (stereo not given)	98*	i	28	34	i
O=C(NNC(=O)c1cccs1)c1ccc(Cl)nc1	2	i	4	27	i
CCn1c(-c2cc(-c3cccc(OC)c3)nc3ccccc23)n[nH]c1=S	63	i	6	14	i
Oc1ccc(C2CNCCc3c2cc(O)c(O)c3Cl)cc1 (stereo not given)	99*!	i	1	19	i
COC(=O)c1sccc1NC(=O)Cc1ccc(Br)cc1	-8	i	-3	0	i
Cc1ccc(S(=O)(=O)Nc2ccnc3ccccc23)cc1	·	i	1	29	i
COC(=O)C1C(O)=C(C(C)=N)C(=O)CC1(C)C (stereo not given)	98*	i	16	16	i
COc1ccc(N2CCN(CC(=O)c3c(C)n(C)c4ccc(OC)cc34)CC2)cc1	32	i	30	9	i
CCCn1nnnc1NCc1ccc(N(CC)CC)cc1	98*	i	2	21	i
Cc1cc(/C=N/NC(=O)c2cccc(F)c2)c(C)n1-c1ccccc1	-1	i	7	36	i
CCOc1ccccc1C1N=C(c2ccc(OC)cc2)CC(c2ccccc2O)N1 (stereo not given)	96*	i	5	-1	i
Cc1cc(Cl)cc(Cl)c1OCCN1CCCC1	0	i	-16	2	i
COCCn1c(SCC(=O)c2ccc(Cl)cc2)nnc1C(C)C	91*	i	17	5	i
O=C(Nc1ccc(CN2CCOCC2)cc1)c1cc2ccccn2n1	85*	i	11	13	i
Cc1[nH]c2ccccc2c1C(C[N+](=O)[O-])c1ccco1 (stereo not given)	21	i	-2	7	i
Oc1ccc(NC(=S)Nc2ccc(F)cc2)cc1	98*	i	0	1	i
COc1ccc([C@@H]2CC=C(C(=O)O)[C@H](c3ccc(Cl)cc3)N2S(=O)(=O)c2ccccc2C)cc1	7	i	10	·	i
COc1ccc(CCc2nnc(CCC(=O)N(C)Cc3ccnc4ccccc34)o2)cc1	1	i	1	14	i
O=[N+]([O-])/C(C(Cl)=C(Cl)Cl)=C(/Sc1ccccc1)N1CCCCC1	92*	i	-4	9	i
O=C(O)C1CCN(C(=O)CSc2nc3ccccc3s2)CC1	8	i	1	30	i
COc1ccc2c(c1OC)C(=O)N(c1ccc(F)cc1)C2	-2	i	3	23	i
O=C(O)c1ccccc1/C=N/n1c(C2CCCCC2)n[nH]c1=S	98*	i	-6	14	i
Cn1cc(S(=O)(=O)N2CCCC2)cc1C(=O)NCc1ccc(Cl)cc1	-2	i	9	12	i
CN(C)c1ccc(NC(=O)CN2CCC(N3CCCCC3)CC2)cc1	99*	i	8	12	i
SMILES	ALR H2O2 inh	CHT PAM	PREPL inh	AI-2 QS modul	CHT block
O=C(NCCN1CCOCC1)c1ccc(Cl)c(S(=O)(=O)NCc2ccccc2)c1	·	·	11	·	·
CCn1c(SCC(=O)c2ccc(O)c(O)c2)nnc1-c1ccccc1	98*	i	3	15	i
CC(=O)c1ccc2c(c1)N(C)c1ccccc1S2	·	i	16	4	i
Cc1ccc2nc(C)c(CN3CCN(c4ccc([N+](=O)[O-])cc4Cl)CC3)n2c1	-2	i	23	14	i
O=c1cc(CN2CCN(c3ccc(F)cc3)CC2)nc2sccn12	98*	i	29	4	i
Cc1ccc(C2(c3noc(CN(C)CCCN4CCOCC4)n3)CCCC2)cc1	3	i	0	15	i
Cc1ccc(-n2cc(CN3CCNC(=O)CC3)c(-c3cccc(C)c3)n2)cc1	0	i	-5	2	i
Cc1cc(C)cc(Oc2ccc(N)cc2)c1	98*	i	-1	20	i

Screens from PubChem.
